Rows were chosen to be rich in hits. Some 17% of all compounds tested hit in one or more screens of this group.
DT40 TDP1 no CPT: qHTS for Inhibitors of human tyrosyl-DNA phosphodiesterase 1 (TDP1): qHTS in cells in absence of CPT; DT40 Tdp1-/- hTDP1 cells, no CPT, ATP luminescence, 48 h; Potency, µM (titrated, usually from 46.2 µM), for inactives: at the highest dose activity change, negative = growth inhibition, hits mostly inhibitors; hit rate 15% among 420,000; note: % is set by controls: 0 for no effect and ±100 for the full control effect; nearly all actives have a fitted effect of over 55% in size
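Compound effects on proliferation are scored in DT40 Tdp1-/-;hTDP1 cells in the absence of CPT. ATP levels (CellTiter-Glo luminescence) are recorded after a ≥48 hr, 37 °C incubation.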
ATXN2 expr inh: reduces ATXN2 reporter expression in HEK-293 cells. HEK-293 ATXN2-luciferase reporter, luminescence, 24 h. Potency, µM (series often up to 57 µM), inactives show top-dose activity change, negative = inhibition, most hits filed as inhibitors. hit rate 0.72% among 360,000; note: % is set by controls: 0 for no effect and ±100 for the full control effect; nearly all actives have a fitted effect of over 55% in size
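qHTS (up to 57 uM final) was run with 24 h compound exposure of reporter cells at 37 °C. Each well was multiplexed: SteadyGlo luminescence measured ATXN2-luciferase expression after a fluorogenic Gly-Phe-AFC viability readout (25 uM final).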
TGFb inhibitor: TGF-b pathway inhibition; HepG2 CAGA-GFP TGF-b/SMAD3 reporter, GFP fluorescence, 18 h; TGF-beta stimulated, 500 pg/mL final; AID 588855; Potency, µM (highest dose often 46.1 µM), without a hit: at the top dose activity, negative = inhibition, actives largely listed as inhibitors; hit rate 1.2% among 410,000; note: % is set by controls: 0 for no effect and ±100 for the full control effect; nearly all actives have a fitted effect of over 65% in size
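First, reporter cells (HEPG2 CAGA-GFP) rested 2 h at 37 degrees C. Next, compounds were pinned in and TGF-beta added to 500 pg/mL final. After 18 h, GFP was imaged per cell and summed per well.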
DT40 TDP1 CPT: growth inhibition of DT40 Tdp1-/-;hTDP1 cells with camptothecin (screen for TDP1 inhibitors). Potency, µM (titrated, usually from 46.2 µM), for inactives: top-dose activity change, negative = growth inhibition, usual class: inhibitors. hit rate 12% among 420,000. chicken DT40 Tdp1-/-;hTDP1 cells + 20 nM CPT, ATP luminescence, 48 h; note: % is set by controls: 0 for no effect and ±100 for the full control effect; nearly all actives have a fitted effect of over 55% in size
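Chicken DT40 Tdp1-/- cells stably complemented with human TDP1 were seeded at 400 cells/well in medium containing 20 nM camptothecin, exposed to pin-transferred compounds, and grown at 37 °C for at least 48 hr. Viability was read as ATP luminescence.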
S2 tox: viability counter-screen for ATXN expression inhibitors | AID 651635 | Potency, µM (top dose mostly 56.7 µM), usual class: cytotoxic | S2 cells (HEK-293 line with an ATXN2-luciferase reporter) viability, CellTiter-Fluor protease fluorescence, 24 h | hit rate 0.49% among 400,000; note: nearly all actives have a fitted effect of over 40% in size
HepG2 viability: HepG2 cytotoxicity, counter-screen for TGF-b inhibitors; HepG2 CAGA-GFP viability, ATP luminescence, 18 h; hit rate 0.76% among 410,000; Potency, µM (series often up to 46.1 µM), without a hit: top-dose activity change, negative = cytotoxicity, most hits filed as cytotoxic
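CellTiter-Glo luminescence gave cytotoxicity after 18 hours at 37 degrees C. The cells were HepG2 CAGA-GFP in 1% FBS DMEM, stimulated with 500 pg/mL TGF-beta after compound addition. %Activity was normalised to no-cell wells (complete cell-killing) and DMSO (no toxicity), and curves were fitted and classified.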
The depositor's hits bear a star; i = inactive; ? = inconclusive; nt = not tested or not shown. Calls come from the whole dose curve; as a rule, active = well fitted curve in the direction sought with a large enough effect; inconclusive = small, poorly fitted or top-dose-only effect, or another doubt; inactive = no such curve, though single readings can be large; an effect the other way counts as inactive or inconclusive. Potency is the fitted concentration of half-maximal effect.

SMILES | DT40 TDP1 no CPT | ATXN2 expr inh | TGFb inhibitor | DT40 TDP1 CPT | S2 tox | HepG2 viability
CS(=O)(=O)N(Cc1ccc(F)cc1)Cc1nc2ccccc2c(=O)[nH]1 | 2% | 3% | -8% | 3% | i | 6%
CS(=O)(=O)c1ncc(Cl)c(C(=O)Nc2ccc(N3CCOCC3)cc2)n1 | 1.1µM* | ? | ? | 1.2µM* | nt | -101%
Cc1cccc(CN2CCN(C3CN(Cc4cn(Cc5cccc(C(F)(F)F)c5)nn4)S(=O)(=O)C3)CC2)c1 (stereo not given) | 21µM* | -32% | nt | ? | i | nt
COc1ccc(OC)c(CCNC(=O)CCCn2c(=O)c3cccn3c3ccccc32)c1 | 21µM* | nt | 0% | 18µM* | nt | -17%
CCCNC(=O)N1CCN(c2nc(C(C)C)c3c(c2C#N)CC(C)(C)OC3)CC1 | -63% | 6% | 4% | 29µM* | i | -17%
Cc1ccc(C)c(N2CCN(C(=O)C3CCN(S(=O)(=O)c4cccc5nsnc45)CC3)CC2)c1 | 18µM* | ? | -3% | 18µM* | i | -16%
O=C(NCc1cccnc1)c1csc([C@@H]2O[C@H](CO)[C@H](O)[C@H](O)[C@H]2O)n1 | -8% | 2% | 1% | 5% | i | 5%
O=C(c1cc2ccccc2o1)N1CCN(CCOc2ccccc2)CC1 | ? | -14% | -25% | ? | i | -20%
CCCNC(=O)[C@H]1O[C@H]1C(=O)N[C@H](C(=O)N1CCC[C@@H]1C(=O)OC)C(C)CC (stereo not given in full) | nt | 22µM* | nt | nt | nt | nt
Cc1cccc(CCn2c(=O)c3ccccc3n(Cc3ccccc3C)c2=O)c1 | 16µM* | 11% | -18% | 15µM* | i | 0%
CC(C)C(=O)Nc1ccc2nc(SCCOc3ccccc3)sc2c1 | -28% | -2% | -1% | -25% | i | -12%
COc1ccccc1NC(=O)Cn1ccn(-c2cc(C)cc(C)c2)c(=O)c1=O | -10% | nt | -1% | 1% | nt | -9%
CC(C)(C)C1CCc2[nH]c3ccccc3c(=O)c2C1 (stereo not given) | 21µM* | 51% | -12% | 23µM* | i | -20%
CCCc1cc(=O)[nH]c2nnc(SCC(=O)Nc3cc(C)on3)n12 | ? | -8% | 0% | -12% | i | -1%
Cc1c(C(=O)NC2CCCc3ccccc32)cccc1[N+](=O)[O-] (stereo not given) | 13µM* | -14% | 29% | ? | i | 0%
COc1ccc2c(c1)CCc1c(C(=O)Nc3c(C)nn(Cc4ccc(C)cc4)c3C)noc1-2 | 9.2µM* | -1% | ? | 10µM* | i | -2%
CN(Cc1cccc2ccccc12)C(=O)c1cc(COc2c(F)cccc2F)on1 | ? | nt | -1% | ? | i | 3%
COc1ccc(NC(=O)C2CCCCN2N)cc1OC (stereo not given) | 18µM* | 8% | 19% | ? | i | -7%
C=C1C[C@H]2[C@@H]3CCc4cc(OC)ccc4[C@H]3CC[C@]12C | 5% | 2% | 1% | -16% | i | -1%
CCN(C(=O)CSc1nnc(-c2ccc(OC)cc2)n1C(C)C)C1CCS(=O)(=O)C1 (stereo not given) | 2% | -1% | 4% | -2% | i | 5%
Cc1ccc(-n2c(SCC(=O)NCCN3C(=O)CSC3=O)nnc2-c2ccccc2F)cc1 | -24% | -3% | ? | -5% | i | -11%
CCOc1ccc(CCNC(=O)CSc2cc(=O)n(CC)c3ccccc23)cc1OCC | ? | 26% | 13% | ? | i | 1%
CCCCC[C@@H]1C=C(C(=O)O)[C@H](c2ccc3c(c2)OCO3)N1S(=O)(=O)c1ccc(C)cc1 | -7% | -7% | 1% | 14% | i | -15%
Cc1ccc2[nH]c(=O)c(CN(Cc3ccco3)Cc3nnnn3Cc3ccccc3)cc2c1 | 16µM* | nt | -24% | ? | nt | -24%
CCOC(=O)N1CCN(C(=O)COC(=O)c2cc(Cl)c(O)c(Cl)c2)CC1 | ? | -7% | -10% | -5% | i | 15%
SMILES | DT40 TDP1 no CPT | ATXN2 expr inh | TGFb inhibitor | DT40 TDP1 CPT | S2 tox | HepG2 viability
CCOC(=O)c1c(-n2c(C)cc(C=O)c2C)sc2c1CCCC2 | ? | ? | -17% | 16µM* | i | -31%
COc1ccc(CNC(=O)C2CCCN(Cc3nc(-c4cccc(C)c4)oc3C)C2)cc1 (stereo not given) | 13µM* | -23% | ? | 13µM* | i | -40%
COc1cccc(NC(=O)COc2ccc(C(=O)N3CCN(C)CC3)cc2)c1 | -16% | -11% | -1% | 2% | i | -4%
N#Cc1cccnc1N1CCN(C(=O)c2cccc3c2C(=O)c2ccc(Cl)cc2S3(=O)=O)CC1 | 16µM* | ? | 3% | ? | 20µM* | -2%
Nc1cccc2c(=O)c3ccccc3[nH]c12 | 8.2µM* | -13% | -12% | 13µM* | i | 0%
COc1ccc(N2CCN(C(=O)c3cc4c(-c5ccc(Cl)cc5)nn(C)c4s3)CC2)cc1 | 16µM* | 4% | 7% | ? | i | 4%
COc1ccc(NC(=O)CN2c3cccc4cccc(c34)S2(=O)=O)cc1OC | 7.3µM* | nt | -8% | ? | i | -21%
COc1ccccc1OC(C)C(=O)Nc1nc(-c2ccc(S(=O)(=O)N3CCOCC3)cc2)cs1 (stereo not given) | ? | 5% | 2% | ? | ? | 2%
Cc1cc2oc(=O)cc(-c3cc4ccccc4o3)c2cc1O | 23µM* | nt | 0% | 26µM* | i | -20%
CCOC(=O)C(C#N)(Cc1cc(OC)cc(OC)c1)Cc1cc(OC)cc(OC)c1 | nt | -8% | -12% | nt | i | -20%
COc1cc2sc3ccc(C#CC4(O)CCCCC4)cc3c(=O)c2cc1OC | 16µM* | 12% | -5% | ? | i | -14%
CC(=NNC(=S)N1CCCCCC1)c1cccc2cccnc12 | 0.021µM* | ? | 2.2µM* | 0.016µM* | ? | 14%
C=CCS/C(=N\n1cnc2ccccc2c1=O)N(CC)CC | 18µM* | 1% | -2% | ? | ? | 0%
Cc1cc2ncn(S(=O)(=O)c3ccc(S(N)(=O)=O)cc3)c2cc1C | -36% | nt | 4% | -13% | i | -1%
O=C(Nc1cccc(F)c1)[C@H](CSCc1ccccc1)N1Cc2ccccc2C1=O | ? | -8% | 5% | -8% | i | -9%
Ic1ccc(Nc2nc(NCCN3CCOCC3)nc(N3CCOCC3)n2)cc1 | 2.8µM* | nt | 6% | 5µM* | nt | -52%
